{"source": "PubChem BioAssay (NCI)", "note": "About 83,000 compounds went through this panel and 20% of them were active in at least one assay; those are over-represented in the sample as a whole.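 Single-dose data. Exposure time 48 hours. Values below 10 considered active.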 A number with no mark means an inactive call. Calls of active or inactive are those of the source."}
{"system": "K-562 leukemia", "assay": "NCI-60 one-dose screen, 48 h (100 = growth as untreated, 0 = no growth, -100 = all killed)", "details": "10 µM"}
{"smiles": "O=C(Nc1ccc(I)cc1F)c1cc(-c2ccc(F)cc2F)ccc1O", "growth": "7.69% (active)"}
{"smiles": "COc1cccc(/C=C2\\N=C(C)N(CCc3ccc(S(N)(=O)=O)cc3)C2=O)c1", "growth": "99.9%"}
{"smiles": "CC1=C2C(=C[C@@](C)(COCOCCCl)[C@@H]2O)C(=O)[C@](C)(O)C12CC2", "growth": "8.32% (active)"}
{"smiles": "Nc1n[nH]c2cccc(C#Cc3cccc(NC(=O)Nc4cc(C(F)(F)F)cc(C(F)(F)F)c4)c3)c12", "growth": "-57.4% (active)"}
{"smiles": "O=C(N=Nc1c(O)[nH]c2ccc(Br)cc12)c1ccc2nc(-c3ccccc3)[nH]c2c1", "growth": "1.09% (active)"}
{"smiles": "COc1cccc(-c2ccc(/C=N/NC(=O)c3[nH]c4ccc(Br)cc4c3-c3ccccc3)o2)c1", "growth": "3.8% (active)"}
{"smiles": "COc1cc2c(cc1OC)CN(CCCCOc1cc(O)c3c(=O)cc(-c4ccccc4)oc3c1)CC2", "growth": "-6.81% (active)"}
{"smiles": "COc1ccc(CCN2C(=O)/C(=C/c3csc(C#N)n3)SC2=S)cc1", "growth": "1.79% (active)"}
{"smiles": "N#Cc1c(NC(=O)c2ccc(C(O)(C(F)(F)F)C(F)(F)F)cc2)sc2c1CCC(=O)C2", "growth": "-10.8% (active)"}
{"smiles": "Cn1cc(-c2cc(N)n3nc(-c4c[nH]c5ccc(Br)cc45)cc3n2)c2cc(Br)cnc21", "growth": "-27.4% (active)"}
{"smiles": "COc1ccccc1[C@H]1C(C(=O)c2ccc(Cl)cc2)C2(N[C@@H]1c1ccccc1)C(=O)Nc1ccccc12", "note": "(some centres not stated)", "growth": "0.571% (active)"}
{"smiles": "CC(=O)Nc1ccc(-c2cn(-c3cccc(C(=O)Nc4cc(C(F)(F)F)cc(C(F)(F)F)c4)c3)nn2)cn1", "growth": "-66.1% (active)"}
{"smiles": "CCCCCCCCCCCCCCCCCCCC(=O)NCCc1c[nH]c2ccc(OC(=O)CCCC(=O)OCCOOCCOOCCOOCCOOCCOOCCOOCCOOCCOOCCOOCCOOCCOOCCOC)cc12", "growth": "2.22% (active)"}
{"smiles": "O=C1Nc2ccc(Cl)cc2/C1=C/c1cccc(OCc2ccccn2)c1", "growth": "0.86% (active)"}
{"smiles": "CN1CCN(Cc2ccc(C(=O)Nc3cccc(Nc4ccc5cc(O)ccc5n4)c3)cc2C(F)(F)F)CC1", "growth": "-55.8% (active)"}
{"smiles": "O=C(O)CCCCCCCCCCN1C(=O)/C(=C/c2cnc(-c3ccc(Cl)cc3)s2)SC1=S", "growth": "22.1%"}
{"smiles": "COc1ccc(NC(=O)Nc2ccc(OCC(=O)N=Nc3c(O)[nH]c4ccc([N+](=O)[O-])cc34)cc2)cc1", "growth": "95.7%"}
{"smiles": "C/C(=C\\CC/C=C(\\C)CC/C=C(\\C)CC[C@@H](O)C(C)(C)O)CC/C=C(\\C)CC[C@@H](O)C(C)(C)O", "growth": "10.4%"}
{"smiles": "CCOC(=O)C1NN(c2ccc(S(N)(=O)=O)cc2)c2nc3nc(-c4cccs4)cc(-c4cccs4)c3c(=O)n21", "note": "(configuration not stated)", "growth": "83.3%"}
{"smiles": "CN(CCF)c1ccc(/C=C/C(=O)c2ccc(N)cc2O)cc1", "growth": "51.4%"}
{"smiles": "C=C1CCC2C3(C)COC(c4c(F)cccc4F)OC3CCC2(C)C1CC(O)C1=CCOC1=O", "note": "(configuration not stated)", "growth": "21.4%"}
{"smiles": "O=C(Nc1cccc(-c2cn(-c3ccc4oc(=O)ccc4c3)nn2)c1)Nc1cc(C(F)(F)F)cc(C(F)(F)F)c1", "growth": "9.1% (active)"}
{"smiles": "CN1CCCN(Cc2ccc(C(=O)Nc3cccc(Nc4ccc5cc(O)ccc5n4)c3)cc2C(F)(F)F)CC1", "growth": "14.8%"}
{"smiles": "N#Cc1c(NC(=O)c2ccc(C(F)(F)F)cc2C(F)(F)F)sc2c1CCC(=O)C2", "growth": "2.16% (active)"}
{"smiles": "O=C(c1ccc(O)cc1)C1[C@H](c2ccccc2Br)[C@@H](c2ccccc2)NC12C(=O)Nc1ccc(Br)cc12", "note": "(some centres not stated)", "growth": "29.9%"}
{"smiles": "COc1ccc(N2N=C(c3ccc4c(c3)OCCO4)CC2c2cccc(NC(=O)CCCNS(=O)(=O)c3ccc(F)cc3)c2)cc1", "note": "(configuration not stated)", "growth": "56%"}
{"smiles": "C=C1CCC2C3(C)COC(c4ccccc4F)OC3CCC2(C)C1C/C=C1/C(=O)OCC1O", "note": "(configuration not stated)", "growth": "12.3%"}
{"smiles": "O=C(Nc1nc2ccc([N+](=O)[O-])cc2s1)Nc1ccccc1I", "growth": "4.53% (active)"}
{"smiles": "COc1ccc(-c2ccc(/C=N/NC(=O)c3[nH]c4ccc(Br)cc4c3-c3ccccc3)s2)cc1", "growth": "87.6%"}
{"smiles": "Brc1ccc(/C=N/Nc2ncnc3sc4c(c23)CCN(Cc2ccccc2)C4)cc1", "growth": "20.9%"}
{"smiles": "CC(=O)Nc1ccc(-n2cnc3cc(-c4ccc(O)cc4)ccc32)cc1C", "growth": "41.2%"}
{"smiles": "O=C(c1ccc(O)cc1)C1[C@H](c2ccc(Br)cc2)[C@@H](c2ccccc2)NC12C(=O)Nc1ccccc12", "note": "(some centres not stated)", "growth": "35.3%"}
{"smiles": "Nc1nnc(-c2c[nH]c3ccc(F)cc23)c(-c2c[nH]c3ncccc23)n1", "growth": "31.9%"}
{"smiles": "CN1CCN(c2ccc(C(=O)/C=C/c3ccc(C#N)cc3)cc2)CC1", "growth": "7.48% (active)"}
{"smiles": "Cc1ccc(CSc2nc(-c3ccc(F)cc3)c(C#N)c(=O)[nH]2)cc1", "growth": "91.1%"}
{"smiles": "CCCCCCCCCCCCCCCCCCCC(=O)NCCc1c[nH]c2ccc(OC(=O)NOCCOCCOCCOCCOCCOCCOCCOCCOCCOCCOCCOCCOCCOCCOCCOCCOCCOCCOCCOCCOCCOCCOC)cc12", "growth": "8.69% (active)"}
{"smiles": "Cc1ccc(/C(N)=N/c2sc(-c3ccccc3)nc2-c2ccccc2)cc1", "growth": "28.5%"}
